Data from PubChem BioAssay AID492967 (ICCB-Longwood Screening Facility, Harvard Medical School, 2010).
Values joined by “and” are separate entries in the source; they are usually repeats but may differ in a detail not shown here. Equal values may be shown once. Among all 140,000 compounds or so, about 320 (0.23%) were called active. No stated cut-off is given here; in the data, active means z-score mostly below about -2.9 (no sharp cut-off); inactive means mostly above about -1.9. The list comes from a sample in which actives are over-represented; it also holds similar structures and randomly drawn compounds. Some structures have more than one record in an assay (separate samples or runs), and their calls can disagree.

Test system: CapD gamma-glutamyltranspeptidase (Bacillus anthracis Ames Ancestor)
Assay: Bacillus anthracis CapD inhibitors, primary screen, biochemical, fluorescence intensity (AID 492967)
Details: purified CapD enzyme, fluorescence intensity read-out; stronger effect = lower value

SMILES	z-score
O=C(O)CC(CC(=O)Oc1ccccc1N1CCCC1)c1ccccc1 (centres undefined)	-0.435 (inactive)
C=CCn1cc(C=C2C(=O)N(C)C(=S)N(C)C2=O)c2ccccc21	3.29 (inactive)
Cc1c(NS(=O)(=O)c2ccc3c(c2)C(=O)c2ccccc2C3=O)c(=O)n(-c2ccccc2)n1C	-0.465 (inactive)
CS(=O)(=O)c1nc2ccccc2[nH]1	0.005 (inactive)
O=c1cc(CO)oc(C(Nc2cccc(C(F)(F)F)c2)c2ccccn2)c1O (centres undefined)	-6.66 (active)
CCC(C)(C)c1cc2cc(NS(=O)(=O)c3ccccc3)ccc2[nH]1	-0.4 (inactive)
COc1ccc(CCNC(=O)c2cn(C)c(=O)c3cc(OC)c(OC)cc23)cc1OC	1.5 (inactive)
CN(C)/C=C/C(=O)C(Cc1ccc(Cl)cc1)Cc1ccc(Cl)cc1	-0.33 (inactive)
Cc1c(NC(=O)c2cccnc2)c(=O)n(-c2ccccc2)n1C	-0.255 (inactive) and -5.24 (active)
COc1ccc(OC)c(-n2c(=S)[nH]c3cc(C(=O)Nc4ccc(OC)c(OC)c4)ccc3c2=O)c1	-1.08 (inactive)
Cc1ccc(Oc2cc(Oc3ccc(C)cc3)c3noc4c3c2C(=O)c2ccccc2-4)cc1	0.03 (inactive)
Cc1ccccc1C(=O)N1CCc2c([nH]c3ccccc23)C1	0.37 (inactive)
O=C(COC(=O)Cc1ccsc1)Nc1ccccc1C(F)(F)F	-1.17 (inactive)
CC1CCc2c(sc(NC(=O)c3sc4ccccc4c3Cl)c2C(=O)OC(C)C)C1 (centres undefined)	-0.045 (inactive)
CCN1C[C@]2(OC(=O)c3ccccc3NC(C)=O)CC[C@H](OC)[C@@]34C2C[C@@H]([C@@H]13)[C@@]1(O)C[C@H](OC)[C@H]2CC4[C@]1(O)[C@H]2OC (some centres undefined)	7.48 (inactive)
Oc1c(Br)cc(Br)cc1C=Nc1ccc(Oc2ccc(Cl)cc2)cc1	-1.07 (inactive)
O=C1CSC(c2ccccc2)C(=O)N1c1ccc(Br)cc1 (centres undefined)	0.345 (inactive)
COc1cc(/C=C2/N=C(c3ccc(Cl)c([N+](=O)[O-])c3)OC2=O)cc(OC)c1OC	0.85 (inactive)
COc1ccc(C2CC(=O)C3=C(C2)Nc2ccc4ccccc4c2C3c2ccc3c(c2)OCO3)cc1 (centres undefined)	1.5 (inactive)
O=c1c(-c2cc3ccccc3o2)[n+]([O-])c2ccccc2n1O	2.82 (inactive)
O=c1[nH][nH]c(=O)c2c(N=Cc3c[nH]c4ccccc34)cccc12	57.4 (inactive)
O=C(c1ccco1)N1CCN(Cc2cccc(C(F)(F)F)c2)CC1	0.64 (inactive)
O=C(Nc1nccs1)c1cc(=O)c2ccccc2o1	-0.41 (inactive)

SMILES	z-score
CCOC(=O)CC(=O)CSc1nc2c(sc(=S)n2CCc2ccccc2)c(=O)n1Cc1ccco1	0.52 (inactive)
COc1ccc2oc(=O)c(C(=O)NC(C)(C)C)cc2c1	13.9 (inactive)
O=C(COc1ccccc1)NCCc1nc2ccccc2n1Cc1ccccc1	-8.12 (active)
Cc1cc(=O)oc2c3c(ccc12)OCN(c1ccccc1Cl)C3	21.1 (inactive)
O=C(/C=C/c1cn(-c2ccccc2)nc1-c1ccc(F)cc1)NCc1cccnc1	2.33 (inactive)
C/C(=N\NC(=O)C1CCCCC1)c1cccs1	-0.47 (inactive)
COc1cc(NC(=O)c2cc(N(C)C)nc(N(C)C)n2)cc(OC)c1	4.64 (inactive)
O=C1NC(=S)N/C1=C\c1c(F)cccc1Cl	-4.06 (active)
Cc1cccc(N2CCN(C(=O)c3cccc(N4C(=O)C5C6C=CC(C6)C5C4=O)c3)CC2)c1C (centres undefined)	-0.42 (inactive)
Clc1ccc(C2N=C(c3cnccn3)NN2)cc1 (centres undefined)	-0.935 (inactive)
Cc1cccc(NC(=O)N(C)C)c1	0.275 (inactive)
O=C(CSc1nc2ccc(Br)cc2c(=O)n1-c1ccccc1)NCc1ccco1	0.585 (inactive)
CCOC(=O)c1cc2cccc(NC(=O)c3cccc(C(F)(F)F)c3)c2[nH]1	-0.595 (inactive)
Cc1ccccc1Cn1c(CCNC(=O)C(C)(C)C)nc2ccccc21	-0.49 (inactive)
CCn1c2ccccc2c2cc(CN3CCN(C(=O)c4ccccc4OC)CC3)ccc21	14 (inactive)
COC(=O)c1c(NC(=O)c2c(-c3c(Cl)cccc3Cl)noc2C)sc2c1CCCC2	-0.55 (inactive)
CC1CCN(CC(=O)N2c3ccccc3C(C)(c3ccccc3)CC2(C)C)CC1 (centres undefined)	0.18 (inactive)
COc1ccc2nc(SCC(=O)Nc3cc(NC(=O)CSc4nc5ccc(OC)cc5[nH]4)cc(C(=O)O)c3)[nH]c2c1	-1.48 (inactive)
CCO/C=C1\SC(=S)N(Cc2ccccc2)C1=O	-0.945 (inactive)
O=C(NCCc1ccccc1)c1cc2c(s1)CS(=O)(=O)C2	0.17 (inactive)
COc1cccc(N/C(SCc2c(F)cccc2Cl)=C(/C#N)C(=O)NCc2ccccc2)c1	-0.425 (inactive)
O=C(CN1C(=O)CC(c2ccccc2)Sc2ccccc21)NCc1ccccc1 (centres undefined)	-0.28 (inactive)
COc1ccc(S(=O)c2ccccc2C(=O)O)cc1 (centres undefined)	0.375 (inactive)

SMILES	z-score
CCOc1cc(/C=C2\SC(=S)N(c3c(C)n(C)n(-c4ccccc4)c3=O)C2=O)ccc1O	-1.1 (inactive)
CCOC(=O)C1=C(C)NC(C)=C(C(=O)OCC)C1c1cn(-c2ccccc2)nc1-c1ccc(F)cc1	3.54 (inactive)
CCC(C(=O)Nc1cccc(OC)c1)N1C(=O)CCn2nccc21 (centres undefined)	0.745 (inactive)
CC12CCC(C(=O)Nc3ncc(Cl)cc3Cl)(CC1=O)C2(C)C (centres undefined)	-1.89 (active)
O=C(O)Cn1cc(/C=C2\C(=O)NN(c3ccccc3)C2=O)c2ccccc21	-6.26 (active)
O=C(OCCN1C(=O)c2ccccc2C1=O)c1ccc(Cl)cc1	0.395 (inactive)
Cc1ccc(-c2n[nH]c3c2C(c2ccccc2F)N(c2ccc(F)cc2)C3=O)cc1 (centres undefined)	-0.525 (inactive)
O=C1/C(=C/c2ccc(Br)cc2)C=C(c2ccccc2)N1c1ccccc1Br	-0.72 (inactive)
Cc1ccc2nc(N3CC(=O)N(CCc4ccccc4)C(=O)C3)c3nncn3c2c1	-0.125 (inactive)
O=C(O)CSc1ncn(-c2ccccc2)n1	0.115 (inactive)
CC(C)C(=O)N=c1scc(-c2ccccc2)n1-c1ccccc1Cl	0.04 (inactive)
CCCNC(=O)Nc1ccc2snnc2c1	26.7 (inactive)
Cc1ccc2c(c1)c1c3n2CCN(S(C)(=O)=O)C3CCC1 (centres undefined)	0.19 (inactive)
COc1cc(Br)c(C2C(C(=O)OCCOc3ccccc3)=C(C)NC3=C2C(=O)CCC3)cc1OC (centres undefined)	22.1 (inactive)
CCN1CCN(CCNC(=O)c2ccc(NC(=O)C3=CSCCO3)cc2)CC1	-0.9 (inactive)
CC(=O)Nc1ccc2c(c1)OCCOCCOCCO2	-0.015 (inactive)
CCOc1ccc(/C=C2/SC(=S)N(CC(=O)O)C2=O)cc1	-0.21 (inactive)
CCC(=O)NCCc1nc2ccccc2n1CC	-0.29 (inactive)
C=CCN(C(=O)c1ccc(N2CC3CC(C2)c2cccc(=O)n2C3)c(NC(=O)c2ccc(OC)cc2)c1)c1ccccc1 (centres undefined)	-0.49 (inactive)
Cc1c(Cl)cccc1NC(=O)c1ccc(-n2cccn2)c([N+](=O)[O-])c1	2.56 (inactive)
Cc1cccc(-c2noc(-c3ccc(OC(F)(F)F)cc3)n2)c1	-0.145 (inactive)
FC(F)(F)c1cccc(N2CCN(C(=S)Nc3ccccc3)CC2)c1	-0.215 (inactive)
CCOC(=O)c1ccc(NC(=O)N2CCC(CN3CCCCCC3)CC2)cc1	-1.43 (inactive)
